This note sets out measurements from PubChem BioAssay (NCATS).

A number with no mark means an inactive call. Records with an inconclusive call do not appear. Active and inactive are the calls of the source. Unless noted, calls come from the whole dose curve; as a rule, active = well fitted curve in either direction with a large enough effect (not every such curve was filed as active); inconclusive = small, poorly fitted or top-dose-only effect, or another doubt; inactive = flat fitted curve, though single readings scatter.

Assay [1] addresses Lysosomal acid glucosylceramidase (Homo sapiens) (UniProt P04062). The experiment in a line: Glucocerebrosidase-p2 (AID 348; in the data active = potency below about 10 µM; note: potency is the fitted concentration of half-maximal effect). To be noted: purified GBA, blue fluorogenic substrate, 40 min. The essentials: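 Compounds titrated from 0.6 nM upwards against 0.2 nM enzyme in pH 5.9 citric acid/KH2PO4, taurocholate, tween-20; blue fluorogenic substrate 80 uM, 40 min room temperature, stopped and read Ex 365/Em 440 for AC50.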

Assay [2] is described as follows: AP1 Signaling Pathway (AID 357). Note: % is set by controls: 0 for no effect and ±100 for the full control effect. As to conditions: ME-180 AP-1-bla reporter, EGF-induced, beta-lactamase ratio, 5 h; at 7.69 µM (top of the series) unless noted. The procedure, abridged: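 Read-out was the 460nm/530nm emission ratio (excitation 405nm) after CCF4 loading for 2.5 hours at room temperature. Cells carried an AP-1-driven beta-lactamase reporter, were stimulated with EC50 EGF plus compound for 5 hours, and AC50 values came from titrations.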

Assay [3] has as its target Cytochrome P450 1A2 (Homo sapiens) (UniProt P05177). The experiment in a line: p450-cyp1a2 (AID 410; calls by dose curve; note: potency is the fitted concentration of half-maximal effect;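 for activity change, negative = inhibition: -100% = full effect of reference inhibitor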). As to conditions: recombinant CYP1A2, luciferin-ME demethylation, luminescence; series mostly up to 11.4 µM. The procedure, abridged:
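Human CYP1A2 (20nM) demethylated Luciferin-ME at its Km (100uM) in 100mM KPO4. After 10 min compound preincubation, NADPH regeneration ran the reaction 60 min at room temperature. Luciferin was read by luminescence, normalized to 57 uM furafylline.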

Assay [4] in a line: NFAT Signaling Pathway (AID 444).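 Note: carbachol stimulus at about its EC50 of 1 µM final; % is set by controls: 0 for no effect and ±100 for the full control effect.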 As to conditions: Jurkat NFAT-bla M1, carbachol, beta-lactamase ratio, 5 h; at 7.69 µM (top of the series) unless noted. The essentials: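 Jurkat cells carrying an NFAT-driven β-lactamase reporter and co-transfected muscarinic M1 receptor were treated with compound plus carbachol (1 uM final, an EC50 level) for 5 h at 37 °C. CCF4 loading followed for 1 h at RT; 460/530 nm ratio gave %activity.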

Assay [5] can be described thus: Stat Signaling Pathway (AID 446).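 Note: ME-180 cervical cancer cells given 40 pM IL-6 alongside compound; SIE-controlled beta-lactamase reporter measured as 460/530 nm FRET emission ratio; % is set by controls: 0 for no effect and ±100 for the full control effect.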 As to conditions: ME-180 SIE beta-lactamase reporter, IL-6 stimulated, 5 h; at 7.69 µM (top of the series) unless noted. The essentials:
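Reporter line: ME-180 cervical carcinoma, SIE-beta-lactamase. Treatment: compound with 40 pM IL-6, 5 hrs, 37 C, in low-serum OPTI-MEM with 10 mM HEPES pH 7.3. Detection: 460/530 nm fluorescence.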

The target of assay [6] is Glucocorticoid receptor (Homo sapiens) (UniProt P04150). The experiment in a line: GR-GFP Redistribution (AID 450;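 active = compounds whose dose series gives a full or clear partial fitted curve of increased nuclear translocation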; note: potency is the fitted concentration of half-maximal effect). As to conditions: U2OS GR-GFP nuclear translocation, laser cytometry, 2 h.
Sequence of Glucocorticoid receptor (Homo sapiens) (P04150 whole entry, looked up, the tested form may be a part): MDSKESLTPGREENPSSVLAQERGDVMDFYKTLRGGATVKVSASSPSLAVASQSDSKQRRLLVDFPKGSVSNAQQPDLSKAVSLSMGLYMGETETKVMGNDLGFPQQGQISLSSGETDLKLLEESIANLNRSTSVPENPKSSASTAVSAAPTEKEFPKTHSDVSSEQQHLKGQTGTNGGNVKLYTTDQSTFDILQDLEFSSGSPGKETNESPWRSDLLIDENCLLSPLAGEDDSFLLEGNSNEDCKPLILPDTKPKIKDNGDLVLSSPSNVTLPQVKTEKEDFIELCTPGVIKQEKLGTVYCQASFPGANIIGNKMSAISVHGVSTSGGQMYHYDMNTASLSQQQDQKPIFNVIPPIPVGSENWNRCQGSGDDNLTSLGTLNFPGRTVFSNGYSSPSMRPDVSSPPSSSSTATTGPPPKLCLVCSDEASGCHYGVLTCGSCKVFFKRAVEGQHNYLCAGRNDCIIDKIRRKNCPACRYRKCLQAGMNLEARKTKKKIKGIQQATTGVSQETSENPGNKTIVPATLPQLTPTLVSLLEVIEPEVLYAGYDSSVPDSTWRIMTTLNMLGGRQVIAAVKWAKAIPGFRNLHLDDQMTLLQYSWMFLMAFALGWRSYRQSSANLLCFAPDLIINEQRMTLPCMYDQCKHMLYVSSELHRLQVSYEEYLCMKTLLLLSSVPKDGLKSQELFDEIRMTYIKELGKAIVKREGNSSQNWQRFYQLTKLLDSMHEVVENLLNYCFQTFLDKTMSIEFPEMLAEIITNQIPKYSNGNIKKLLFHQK
For assay [7] the target is unchanged. The experiment in a line: GR-EFC Redistribution (AID 451; calls by dose curve; note: potency is the fitted concentration of half-maximal effect). As to conditions: CHO-K1 GR-EFC translocation, beta-gal luminescence, 2 h. The essentials: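 CHO-K1 cells stably expressing nuclear-localized β-gal enzyme acceptor and GR fused C-terminally to the enzyme donor fragment; ligand-driven nuclear translocation restores β-gal by complementation. Compounds titrated up to 46 uM final, 2 h at 37 °C; luminescence read.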

Assay [8] has as its target 3',5'-cyclic-AMP phosphodiesterase 4B (Homo sapiens) (UniProt Q07343). The experiment in a line: qHTS Assay for Inhibitors of PDE-IV (AID 607; active = well fitted activation curve with a large enough effect in the main read-out, with a control signal flat, not every such curve was filed as active; note: % of control where 0% means no effect). To be noted: HEK293 ACTOne CNG channel cells, membrane potential fluorescence; series mostly up to 22.9 µM. The procedure, abridged:
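Cell-based read-out of cAMP via a modified cyclic nucleotide-gated channel and membrane potential dye (535/590 nm) in HEK293 cells expressing PDE4 endogenously. Compounds tested up to 22.9 uM final; 100 uM RO 20-1724 reference.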

The target in assay [9] is Mitogen-activated protein kinase 10 (Mus musculus) (UniProt Q61831). The experiment in a line: JNK3 AlphaScreen Assay (AID 530).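 Note: kinase came from lysate of stimulated human HepG2 cells; % is set by controls: 0 for no effect and ±100 for the full control effect.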 As to conditions: JNK3 lysate, c-Jun phosphorylation; series mostly up to 11.4 µM. The procedure, abridged: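 JNK3 came from HepG2 lysates pre-activated with IL-1beta and TNF-alpha and phosphorylated biotinylated GST-cJun (1-79) at 10 uM ATP, pH 7.6, room temperature. Compounds were titrated. AlphaScreen signal used anti-phospho-cJun (Ser73) antibody.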
For orientation: Bead proximity is the source of the signal in Alpha formats.

Assay [10] concerns the target Cytochrome P450 2D6 (Homo sapiens) (UniProt P10635). The experiment in a line: qHTS Assay for Inhibitors and Substrates of Cytochrome P450 2D6 (AID 891; active = well fitted curve in the direction sought with a large enough effect; an effect the other way counts as inactive or inconclusive; note: potency is the fitted concentration of half-maximal effect; nearly all actives have a fitted effect of over 60% in size). As to conditions: recombinant CYP2D6, luciferin-ME EGE luminescence; series mostly up to 11.4 µM. The essentials: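 Human CYP2D6 (5 nM) with 30 uM Luciferin-ME EGE (at Km) in 100 mM KPO4, compound preincubated 10 min, then NADPH regeneration system for 60 min at room temperature. Luciferin read by luminescence; normalized to 1.43 uM quinidine.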
A general note: qHTS replaces the single test concentration by a dilution series.

Assay [11] is described as follows: qHTS Assay for Identification of Small Molecule Agonists for Hypoxia Response Element Signaling Pathway (AID 914; active = well fitted activation curve with a large enough effect in the signal ratio, with a control signal flat, not every such curve was filed as active; the % refers to the signal ratio; note: % of control where 0% means no effect). As to conditions: ME-180 (cervical carcinoma) HRE-bla reporter, beta-lactamase ratio, CoCl2, 17 h; activation: active compounds read high. The essentials:
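Cells were plated overnight, pin-dosed with compound in a titration series, co-stimulated with EC50 CoCl2 and incubated 17 hours at 37 degrees Celsius. CCF4 substrate was then loaded, and AC50 values came from the 460nm/530nm ratio.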

Assay [12] concerns the target Cytochrome P450 2C9 (Homo sapiens) (UniProt P11712). The experiment in a line: qHTS Assay for Inhibitors and Substrates of Cytochrome P450 2C9 (AID 883; active = well fitted curve in the direction sought with a large enough effect; an effect the other way counts as inactive or inconclusive; note: potency is the fitted concentration of half-maximal effect; nearly all actives have a fitted effect of over 60% in size). To be noted: recombinant CYP2C9, luciferin-H luminescence, 60 min; series mostly up to 11.4 µM. The procedure, abridged: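 Human CYP2C9 (10nM) hydroxylated Luciferin-H (100uM, at its KM) to luciferin in 25mM KPO4. Compound was preincubated 10 min at 37C, then NADPH regeneration started a 60 min reaction at 37C. Luminescence was read after detection reagent, normalized to 57uM sulphaphenazole.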

The target of assay [13] is Cytochrome P450 2C19 (Homo sapiens) (UniProt P33261). The experiment in a line: qHTS Assay for Inhibitors and Substrates of Cytochrome P450 2C19 (AID 899; active = well fitted curve in the direction sought with a large enough effect; an effect the other way counts as inactive or inconclusive; note: potency is the fitted concentration of half-maximal effect; nearly all actives have a fitted effect of over 60% in size). As to conditions: recombinant CYP2C19, luciferin-H EGE luminescence; series mostly up to 11.4 µM. The procedure, abridged:
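Human CYP2C19 (5nM) with Luciferin-H EGE at 10uM (its KM) in 50mM KPO4 was preincubated with compound for 10 min at 37C. NADPH regeneration started a 60 min 37C reaction. Luciferin was read by luminescence, normalized to 57uM ketoconazole.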

The target of assay [14] is Cytochrome P450 3A4 (Homo sapiens) (UniProt P08684). The experiment in a line: qHTS Assay for Activators of Cytochrome P450 3A4 (AID 885; active = well fitted curve in the direction sought with a large enough effect; an effect the other way counts as inactive or inconclusive; note: nearly all actives have a fitted effect of over 65% in size). As to conditions: recombinant CYP3A4, Luciferin-PPXE luminescence, 60 min; series mostly up to 11.4 µM. The essentials:
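Signal was normalized against complete inhibition by 57 uM ketoconazole. The reaction used 20nM CYP3A4 with 25uM Luciferin-PPXE, 10-min compound preincubation and a 60-min NADPH-supported step at RT.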

Sequence of Lysosomal acid glucosylceramidase (Homo sapiens) (P04062 whole entry, looked up): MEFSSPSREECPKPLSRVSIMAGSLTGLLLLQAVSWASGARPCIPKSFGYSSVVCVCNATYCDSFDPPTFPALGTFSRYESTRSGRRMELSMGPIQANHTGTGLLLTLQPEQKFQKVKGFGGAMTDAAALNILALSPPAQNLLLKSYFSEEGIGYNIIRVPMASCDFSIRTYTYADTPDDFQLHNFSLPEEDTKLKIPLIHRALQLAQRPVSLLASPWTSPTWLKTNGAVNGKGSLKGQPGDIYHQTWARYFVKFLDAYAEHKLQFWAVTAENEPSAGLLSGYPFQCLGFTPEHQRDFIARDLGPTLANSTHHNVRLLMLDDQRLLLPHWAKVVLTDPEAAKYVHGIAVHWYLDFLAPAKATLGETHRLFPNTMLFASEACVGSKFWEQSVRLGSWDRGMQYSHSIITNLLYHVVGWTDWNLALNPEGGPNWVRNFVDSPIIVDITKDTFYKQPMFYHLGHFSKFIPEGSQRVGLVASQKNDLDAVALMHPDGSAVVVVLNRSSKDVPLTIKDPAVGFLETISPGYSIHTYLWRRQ
Sequence of Cytochrome P450 1A2 (Homo sapiens) (P05177 whole entry, looked up): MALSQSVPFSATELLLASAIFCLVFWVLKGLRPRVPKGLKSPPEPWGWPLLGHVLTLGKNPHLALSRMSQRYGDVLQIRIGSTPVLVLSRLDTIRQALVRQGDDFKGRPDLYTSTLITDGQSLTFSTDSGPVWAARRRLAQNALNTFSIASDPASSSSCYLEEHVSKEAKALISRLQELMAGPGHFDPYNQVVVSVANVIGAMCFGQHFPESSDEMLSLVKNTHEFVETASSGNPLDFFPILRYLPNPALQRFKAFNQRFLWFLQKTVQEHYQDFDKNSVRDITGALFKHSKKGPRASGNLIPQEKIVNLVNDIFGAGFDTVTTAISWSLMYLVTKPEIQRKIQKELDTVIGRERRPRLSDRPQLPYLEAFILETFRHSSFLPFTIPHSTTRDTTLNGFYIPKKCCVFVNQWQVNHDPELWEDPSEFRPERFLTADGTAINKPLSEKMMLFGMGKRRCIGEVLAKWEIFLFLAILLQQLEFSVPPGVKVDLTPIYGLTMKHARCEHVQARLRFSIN
Sequence of Cytochrome P450 3A4 (Homo sapiens) (P08684 whole entry, looked up): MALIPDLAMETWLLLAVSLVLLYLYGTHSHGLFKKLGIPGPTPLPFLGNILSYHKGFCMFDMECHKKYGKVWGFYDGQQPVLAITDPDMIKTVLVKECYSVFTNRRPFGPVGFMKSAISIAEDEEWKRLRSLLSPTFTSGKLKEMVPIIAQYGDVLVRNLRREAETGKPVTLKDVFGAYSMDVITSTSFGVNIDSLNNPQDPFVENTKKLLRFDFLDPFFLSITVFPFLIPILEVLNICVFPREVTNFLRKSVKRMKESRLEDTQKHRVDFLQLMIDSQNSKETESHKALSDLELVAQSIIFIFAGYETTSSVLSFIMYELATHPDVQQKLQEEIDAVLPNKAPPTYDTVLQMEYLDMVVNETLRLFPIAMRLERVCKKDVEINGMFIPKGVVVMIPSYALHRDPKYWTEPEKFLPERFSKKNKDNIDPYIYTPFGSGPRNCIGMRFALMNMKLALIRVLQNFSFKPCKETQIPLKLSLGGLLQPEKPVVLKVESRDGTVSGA
Sequence of 3',5'-cyclic-AMP phosphodiesterase 4B (Homo sapiens) (Q07343 whole entry, looked up): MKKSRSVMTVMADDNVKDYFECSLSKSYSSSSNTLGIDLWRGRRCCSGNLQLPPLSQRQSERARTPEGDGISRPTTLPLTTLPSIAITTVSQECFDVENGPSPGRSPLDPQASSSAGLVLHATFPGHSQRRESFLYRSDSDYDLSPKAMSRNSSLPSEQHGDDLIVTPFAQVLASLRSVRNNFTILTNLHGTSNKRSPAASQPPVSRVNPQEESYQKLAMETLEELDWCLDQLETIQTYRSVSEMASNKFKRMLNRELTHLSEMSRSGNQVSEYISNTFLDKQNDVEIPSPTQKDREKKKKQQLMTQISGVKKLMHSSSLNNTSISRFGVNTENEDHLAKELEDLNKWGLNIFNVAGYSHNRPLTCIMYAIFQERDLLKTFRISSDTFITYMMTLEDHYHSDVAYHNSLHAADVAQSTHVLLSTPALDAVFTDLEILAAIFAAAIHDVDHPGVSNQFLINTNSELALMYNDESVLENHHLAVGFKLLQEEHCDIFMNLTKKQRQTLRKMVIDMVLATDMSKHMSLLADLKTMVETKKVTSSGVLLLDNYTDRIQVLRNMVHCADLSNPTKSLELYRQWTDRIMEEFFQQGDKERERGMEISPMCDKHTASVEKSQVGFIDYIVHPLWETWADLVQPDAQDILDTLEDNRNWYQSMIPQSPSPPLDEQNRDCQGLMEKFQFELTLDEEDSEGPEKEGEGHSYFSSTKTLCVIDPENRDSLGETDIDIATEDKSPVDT
Sequence of Cytochrome P450 2C9 (Homo sapiens) (P11712 whole entry, looked up): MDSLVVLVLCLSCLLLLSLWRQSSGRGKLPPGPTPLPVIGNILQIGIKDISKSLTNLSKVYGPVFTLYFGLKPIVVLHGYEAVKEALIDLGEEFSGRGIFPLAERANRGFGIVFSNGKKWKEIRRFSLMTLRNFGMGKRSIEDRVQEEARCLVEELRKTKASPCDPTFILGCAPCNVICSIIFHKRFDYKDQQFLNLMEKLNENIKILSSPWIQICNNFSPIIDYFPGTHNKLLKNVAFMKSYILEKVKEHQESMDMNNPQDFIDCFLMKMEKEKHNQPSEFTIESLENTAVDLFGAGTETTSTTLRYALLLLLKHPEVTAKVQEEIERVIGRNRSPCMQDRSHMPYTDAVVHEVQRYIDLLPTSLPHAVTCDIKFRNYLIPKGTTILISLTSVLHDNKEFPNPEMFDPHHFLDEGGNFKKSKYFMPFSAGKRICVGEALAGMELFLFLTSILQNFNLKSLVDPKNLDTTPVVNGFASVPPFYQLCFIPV
Sequence of Cytochrome P450 2C19 (Homo sapiens) (P33261 whole entry, looked up): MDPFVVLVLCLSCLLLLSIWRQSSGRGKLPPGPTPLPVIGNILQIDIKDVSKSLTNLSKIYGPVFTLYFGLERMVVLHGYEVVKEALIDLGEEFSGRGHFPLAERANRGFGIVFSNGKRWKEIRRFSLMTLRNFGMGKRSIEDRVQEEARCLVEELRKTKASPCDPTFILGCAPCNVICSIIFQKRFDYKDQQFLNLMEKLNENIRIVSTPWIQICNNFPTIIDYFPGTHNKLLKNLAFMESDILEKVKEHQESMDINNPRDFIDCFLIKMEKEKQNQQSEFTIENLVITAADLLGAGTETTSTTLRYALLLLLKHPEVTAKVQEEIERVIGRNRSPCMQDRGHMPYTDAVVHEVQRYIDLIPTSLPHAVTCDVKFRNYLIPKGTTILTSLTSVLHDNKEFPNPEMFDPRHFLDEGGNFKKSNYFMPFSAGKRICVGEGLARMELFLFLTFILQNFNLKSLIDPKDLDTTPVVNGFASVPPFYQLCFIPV
Sequence of Cytochrome P450 2D6 (Homo sapiens) (P10635 whole entry, looked up): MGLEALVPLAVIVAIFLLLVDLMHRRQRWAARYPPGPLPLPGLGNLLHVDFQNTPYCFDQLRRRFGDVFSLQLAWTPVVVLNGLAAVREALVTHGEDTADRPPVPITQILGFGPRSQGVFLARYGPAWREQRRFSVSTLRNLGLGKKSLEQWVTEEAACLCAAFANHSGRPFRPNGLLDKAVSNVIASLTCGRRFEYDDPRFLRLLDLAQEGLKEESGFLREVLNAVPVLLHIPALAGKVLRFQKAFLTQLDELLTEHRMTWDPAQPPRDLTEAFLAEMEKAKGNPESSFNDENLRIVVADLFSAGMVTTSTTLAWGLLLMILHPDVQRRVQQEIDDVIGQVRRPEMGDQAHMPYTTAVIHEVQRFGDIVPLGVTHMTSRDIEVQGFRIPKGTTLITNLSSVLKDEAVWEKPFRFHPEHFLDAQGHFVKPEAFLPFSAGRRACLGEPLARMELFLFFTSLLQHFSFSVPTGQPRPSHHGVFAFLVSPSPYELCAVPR

`O=C(O)c1c[nH]c2c(ccc3[nH]cc(C(=O)O)c(=O)c32)c1=O`: the Potency in assay [1] was more than 11.4 µM; in assay [3], 5.01 µM (active); in assay [6], more than 46 µM; in assay [7] it was more than 9.22 µM. Besides, the activity change, negative = inhibition in [2] is -0.603%; in assay [4], 8.43%. Moreover, in assay [5], the activity, negative = inhibition is 13.7%. Moreover, the Potency entry in assay [8] is “inactive”.
As to `O=C(O)NCc1ccccc1` (tested in a mixture with another compound), the Potency is more than 11.4 µM in [1]; 3.16 µM (active) in assay [3]; more than 46 µM in [6]; more than 9.22 µM in assay [7]; 3.98 µM (active) in assay [10]. Moreover, the activity change, negative = inhibition in assay [2] was 4.23%; in [4] it was -18.9%. Moreover, the activity, negative = inhibition in assay [5] is 1.18%. In addition, the Potency result in [9] was “inactive”. Besides, the activation in assay [11] was 1.79%.
Take `O=c1cnc2cnc(Oc3ccccc3)nc2n1CCc1ccccc1`: the Potency is more than 11.4 µM in assay [1]; 3.16 µM (active) in assay [3]; more than 9.22 µM in assay [6]; more than 46 µM in assay [7]; 3.16 µM (active) in [12]; 6.31 µM (active) in assay [13]. Besides, the activity change, negative = inhibition was 6.02% in [2] and -28.7% in assay [4]. The activity, negative = inhibition in assay [5] was -4.75%. Further, the Potency entry in assay [9] was “inactive”.
With `O=C(O)c1cccc2cccc(-c3cccc4cccc(C(=O)O)c34)c12`, the Potency in assay [1] is more than 11.4 µM; in assay [6], more than 46 µM; in [7], more than 9.22 µM. For the same compound, the figures for the activity change, negative = inhibition in assay [2], in assay [3] and in assay [4] were 4.88%, -12.3% [at 2.29 µM] and 10.7%, respectively. Besides, in assay [5], the activity, negative = inhibition is 6.14%. Further, in assay [8], the Potency entry was “inactive”.
Take `Nc1ccc(S(=O)(=O)c2ccc(NC(=O)c3cccnc3)cc2)cc1`: the Potency was more than 11.4 µM in assay [1], more than 46 µM in [6] and more than 9.22 µM in assay [7]. Also, the activity change, negative = inhibition in assay [2] is -0.755%; in assay [3] it was -21.1% [at 2.29 µM]; in assay [4], 12.7%. Besides, the activity, negative = inhibition in [5] was 8.7%. The Potency result in assay [9] and in [14] was “inactive” throughout.
Turning to `O=C(O)c1[nH]c2c([N+](=O)[O-])cc([N+](=O)[O-])cc2c1C(=O)O`, the Potency in [1] was more than 11.4 µM; in assay [3], 0.126 µM (active); in assay [6], more than 46 µM; in [7] it was more than 9.22 µM; in [12], 3.16 µM (active). Moreover, the figures for the activity change, negative = inhibition in assay [2] and in [4] were 0.189% and 2.5%, respectively. Besides, in assay [5], the activity, negative = inhibition is -6.73%. In [9], the Potency entry is “inactive”.
Regarding `COc1ccc(-n2c(=O)c(C)nc3cnc(Nc4cccc(OC)c4)nc32)cc1`, the Potency in assay [1] is more than 11.4 µM; in [3], 15.8 µM (active); in [6], more than 9.22 µM; in assay [7], more than 46 µM. For the same compound, the activity change, negative = inhibition in assay [2] was -25.7%; in assay [4], 10.5%. In assay [5], the activity, negative = inhibition is -24.1%. Moreover, the Potency entry in assay [9] and in assay [14] was “inactive” throughout.
